The supplement of paper PMC8728848
This excerpt belongs to a sample that is enriched for the strongest signals.

Assays:
Assay in all cases: glycan array binding signal (z-score within array); higher = stronger binding
Conditions in all cases: glycan notation: IUPAC condensed, linker removed
[1] = target: Fuc(a1-3)[Gal(b1-4)]GlcNAc
Summary of the method: (§1)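 From the Consortium for Functional Glycomics database, 3228 arrays were curated, keeping only those whose protein sequence was available. Binding is given as a within-array Z-score averaged across arrays sharing a protein sequence and across linkers. Negative Z-scores can be read as non-binding.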

[2] = target: Fuc(a1-3)[Gal3S(b1-4)]GlcNAc
Summary of the method: as §1

Gal(a1-2)Gal = target: Gal(a1-2)Gal
Summary of the method: as §1

Gal(b1-2)Gal = target: Gal(b1-2)Gal
Summary of the method: as §1

[3] = target: Gal3S(b1-3)[Fuc(a1-4)]GlcNAc
Summary of the method: as §1

Glc(b1-4)Glc = target: Glc(b1-4)Glc
Summary of the method: as §1

[4] = target: GlcNAc(a1-6)Gal(b1-4)GlcNAc
Summary of the method: as §1

GlcNAc(b1-3)GalNAc = target: GlcNAc(b1-3)GalNAc
Summary of the method: as §1

[5] = target: GlcNAc(b1-4)[GlcNAc(b1-6)]GalNAc
Summary of the method: as §1

[6] = target: Man(a1-2)Man(a1-2)Man(a1-3)[Man(a1-2)Man(a1-3)[Man(a1-2)Man(a1-6)]Man(a1-6)]Man(b1-4)GlcNAc(b1-4)GlcNAc
Summary of the method: as §1

[7] = target: Man(a1-2)Man(a1-2)Man(a1-3)[Man(a1-2)Man(a1-6)[Man(a1-3)]Man(a1-6)]Man(b1-4)GlcNAc(b1-4)GlcNAc
Summary of the method: as §1

[8] = target: Man(a1-2)Man(a1-3)[Man(a1-6)]Man(a1-6)[Man(a1-2)Man(a1-3)]Man(b1-4)GlcNAc(b1-4)GlcNAc
Summary of the method: as §1

[9] = target: Man(a1-3)[Man(a1-6)]Man(a1-6)[Man(a1-3)]Man(b1-4)GlcNAc(b1-4)GlcNAc
Summary of the method: as §1

[10] = target: Man(a1-3)[Man(a1-6)]Man(b1-4)GlcNAc(b1-4)GlcNAc
Summary of the method: as §1

[11] = target: Neu5Ac(a2-3)Gal(b1-3)[Fuc(a1-4)]GlcNAc
Summary of the method: as §1

[12] = target: Neu5Ac(a2-3)[GalNAc(b1-4)]Gal(b1-4)Glc
Summary of the method: as §1

[13] = target: Neu5Ac(a2-6)GalNAc(b1-4)GlcNAc
Summary of the method: as §1

[14] = target: Neu5Ac(a2-8)Neu5Ac(a2-3)[GalNAc(b1-4)]Gal(b1-4)Glc
Summary of the method: as §1

[15] = target: Fuc(a1-3)[Gal(b1-4)]GlcNAc(b1-4)Gal(b1-4)[Fuc(a1-3)]GlcNAc
Summary of the method: as §1

[16] = target: Gal(b1-3)[Fuc(a1-4)]GlcNAc
Summary of the method: as §1

[17] = target: Gal(b1-4)GlcNAc(b1-3)Gal(b1-4)[Fuc(a1-3)]GlcNAc(b1-3)Gal(b1-4)[Fuc(a1-3)]GlcNAc
Summary of the method: as §1

Gal3S(b1-4)Glc6S = target: Gal3S(b1-4)Glc6S
Summary of the method: as §1

Gal6S(b1-4)Glc6S = target: Gal6S(b1-4)Glc6S
Summary of the method: as §1

Glc(b1-6)Glc = target: Glc(b1-6)Glc
Summary of the method: as §1

[18] = target: GlcNAc(b1-2)Gal(b1-3)GlcNAc
Summary of the method: as §1

[19] = target: Neu5Ac(a2-3)Gal(b1-4)GlcNAc(b1-3)Gal(b1-4)[Fuc(a1-3)]GlcNAc
Summary of the method: as §1

[20] = target: Neu5Ac(a2-6)Gal(b1-4)GlcNAc
Summary of the method: as §1

[21] = target: Neu5Ac(a2-8)Neu5Ac(a2-8)Neu5Ac(a2-8)Neu5Ac(a2-3)[GalNAc(b1-4)]Gal(b1-4)Glc
Summary of the method: as §1

[22] = target: Neu5Ac9Ac(a2-6)Gal(b1-4)GlcNAc
Summary of the method: as §1

[23] = target: Neu5Gc(a2-3)Gal(b1-3)[Fuc(a1-4)]GlcNAc
Summary of the method: as §1

[24] = target: Fuc(a1-3)[Gal(b1-4)]GlcNAc(b1-3)Gal(b1-3)[Fuc(a1-4)]GlcNAc
Summary of the method: as §1

[25] = target: Fuc(a1-3)[Gal(b1-4)]GlcNAc(b1-4)Gal(b1-4)[Fuc(a1-3)]GlcNAc(b1-4)Gal(b1-4)[Fuc(a1-3)]GlcNAc
Summary of the method: as §1

Gal(a1-6)Glc = target: Gal(a1-6)Glc
Summary of the method: as §1

Gal(b1-3)Gal(b1-4)GlcNAc = target: Gal(b1-3)Gal(b1-4)GlcNAc
Summary of the method: as §1

Gal(b1-3)GlcNAc = target: Gal(b1-3)GlcNAc
Summary of the method: as §1

[26] = target: Gal(b1-3)GlcNAc(b1-2)Man(a1-3)[Gal(b1-3)GlcNAc(b1-2)Man(a1-6)]Man(b1-4)GlcNAc(b1-4)GlcNAc
Summary of the method: as §1

[27] = target: Gal(b1-3)GlcNAc(b1-3)Gal(b1-4)Glc
Summary of the method: as §1

[28] = target: Gal(b1-3)[Fuc(a1-4)]GlcNAc(b1-3)Gal(b1-4)[Fuc(a1-3)]GlcNAc
Summary of the method: as §1

[29] = target: Gal(b1-4)GlcNAc(b1-3)[Gal(b1-4)GlcNAc(b1-6)]Gal(b1-4)GlcNAc
Summary of the method: as §1

Gal6S(b1-4)Glc = target: Gal6S(b1-4)Glc
Summary of the method: as §1

[30] = target: GlcNAc(b1-3)[GlcNAc(b1-6)]GalNAc
Summary of the method: as §1

[31] = target: GlcNAc(b1-4)GlcNAc(b1-4)GlcNAc
Summary of the method: as §1

[32] = target: GlcNAc(b1-4)GlcNAc(b1-4)GlcNAc(b1-4)GlcNAc(b1-4)GlcNAc(b1-4)GlcNAc
Summary of the method: as §1

[33] = target: Man(a1-2)Man(a1-2)Man(a1-3)Man
Summary of the method: as §1

[34] = target: Man(a1-2)Man(a1-2)Man(a1-6)[Man(a1-3)]Man
Summary of the method: as §1

[35] = target: Man(a1-2)Man(a1-3)[Man(a1-2)Man(a1-6)]Man
Summary of the method: as §1

[36] = target: Man(a1-2)Man(a1-6)[Man(a1-3)]Man(a1-6)[Man(a1-2)Man(a1-2)Man(a1-3)]Man(b1-4)GlcNAc(b1-4)GlcNAc
Summary of the method: as §1

[37] = target: Man(a1-3)[Man(a1-6)]Man(a1-6)[Man(a1-2)Man(a1-3)]Man(b1-4)GlcNAc(b1-4)GlcNAc
Summary of the method: as §1

Neu5Ac(a2-3)Gal = target: Neu5Ac(a2-3)Gal
Summary of the method: as §1

[38] = target: Neu5Ac(a2-3)Gal(b1-3)[Fuc(a1-4)]GlcNAc(b1-3)Gal(b1-4)[Fuc(a1-3)]GlcNAc
Summary of the method: as §1

[39] = target: Neu5Ac(a2-3)[Neu5Ac(a2-6)]GalNAc
Summary of the method: as §1

[40] = target: Neu5Ac(b2-6)Gal(b1-4)GlcNAc
Summary of the method: as §1

B1: FBG2 (Homo sapiens), Q9NRD1 (protein)
chain: MDAPHSKAALDSINELPENILLELFTHVPARQLLLNCRLVCSLWRDLIDLMTLWKRKCLREGFITKDWDQPVADWKIFYFLRSLHRNLLRNPCAEEDMFAWQIDFNGGDRWKVESLPGAHGTDFPDPKVKKYFVTSYEMCLKSQLVDLVAEGYWEELLDTFRPDIVVKDWFAARADCGCTYQLKVQLASADYFVLASFEPPPVTIQQWNNATWTEVSYTFSDYPRGVRYILFQHGGRDTQYWAGWYGPRVTNSSIVVSPKMTRNQASSEAQPGQKHGQEEAAQSPYRAVVQIFPPPVTIQQWNNATWTEVSYTFSDYPRGVRYILFQHGGRDTQYWAGWYGPRVTNSSIVVSPKMTRNQASSEAQPGQKHGQEEAAQSPYRAVVQI
[1]
  glycan array binding signal (z-score): -0.537
[2]
  glycan array binding signal (z-score): -0.236
Gal(a1-2)Gal
  glycan array binding signal (z-score): -0.526
Gal(b1-2)Gal
  glycan array binding signal (z-score): -0.363
[3]
  glycan array binding signal (z-score): 1.01
Glc(b1-4)Glc
  glycan array binding signal (z-score): -0.116
[4]
  glycan array binding signal (z-score): -0.895
GlcNAc(b1-3)GalNAc
  glycan array binding signal (z-score): -0.923
[5]
  glycan array binding signal (z-score): -0.787
[6]
  glycan array binding signal (z-score): 3.27
[7]
  glycan array binding signal (z-score): 3.69
[8]
  glycan array binding signal (z-score): 3.61
[9]
  glycan array binding signal (z-score): 4.08
[10]
  glycan array binding signal (z-score): 3.91
[11]
  glycan array binding signal (z-score): -0.752
[12]
  glycan array binding signal (z-score): -0.116
[13]
  glycan array binding signal (z-score): -0.582
[14]
  glycan array binding signal (z-score): -0.018

B2: Onconase (Rana pipiens), P22069 (protein)
chain: QDWLTFQKKHITNTRDVDCDNIMSTNLFHCKDKNTFIYSRPEPVKAICKGIIASKNVLTTSEFYLSDCNVTSRPCKYKLKKSTNKFCVTCENQAPVHFVGVGSC
[15]
  glycan array binding signal (z-score): 1.21
Gal(a1-2)Gal
  glycan array binding signal (z-score): 3.22
Gal(b1-2)Gal
  glycan array binding signal (z-score): 2.63
[16]
  glycan array binding signal (z-score): -0.553
[17]
  glycan array binding signal (z-score): 2.54
Gal3S(b1-4)Glc6S
  glycan array binding signal (z-score): -0.281
Gal6S(b1-4)Glc6S
  glycan array binding signal (z-score): 0.598
Glc(b1-6)Glc
  glycan array binding signal (z-score): 0.027
[18]
  glycan array binding signal (z-score): -0.449
GlcNAc(b1-3)GalNAc
  glycan array binding signal (z-score): -0.84
[19]
  glycan array binding signal (z-score): -0.671
[20]
  glycan array binding signal (z-score): 0.51
[21]
  glycan array binding signal (z-score): 2.71
[22]
  glycan array binding signal (z-score): -0.006
[23]
  glycan array binding signal (z-score): 1.6

B3: Surfactant Protein D (Human); Neck + Carbohydrate Recognition Domain (NCRD) (Homo sapiens) (protein)
chain: MLLFLLSALVLLTQPLGYLEAEMKTYSHRTMPSACTLVMCSSVESGLPGRDRDGREGPRGEKGDPGLPGAAGQAGMPGQAGPVGPKGDNGSVGEPGPKGDTGPSGPPGPPGVPGPAGREGALGKQGNIGPQGKPGPKGEAGPKGEVGAPGMQGSAGARGLAGPKGERGVPGERGVPGNTGAAGSAGAMGPQGSPGARGPPGLKGDKGIPGDKGAKGESGLPDVASLRQQVEALQGQVQHLQAAFSQYKKVELFPNGQSVGEKIFKTAQFVKPFTEAQLLCTQAGGQLASPRSAAENAALQQLVVAKNEAAFLSMTDSKTEGKFTYPTGESLVYSNWAPGEPNDDGGSEDCVEIFTNGKWNDRACGEKRLVVCEF
[24]
  glycan array binding signal (z-score): -0.257
[25]
  glycan array binding signal (z-score): -0.273
Gal(a1-6)Glc
  glycan array binding signal (z-score): -0.083
Gal(b1-3)Gal(b1-4)GlcNAc
  glycan array binding signal (z-score): -0.274
Gal(b1-3)GlcNAc
  glycan array binding signal (z-score): -0.263
[26]
  glycan array binding signal (z-score): -0.275
[27]
  glycan array binding signal (z-score): -0.271
[16]
  glycan array binding signal (z-score): -0.233
[28]
  glycan array binding signal (z-score): -0.053
[29]
  glycan array binding signal (z-score): -0.29
Gal6S(b1-4)Glc
  glycan array binding signal (z-score): -0.216
[30]
  glycan array binding signal (z-score): -0.258
[31]
  glycan array binding signal (z-score): -0.24
[32]
  glycan array binding signal (z-score): 0.127
[33]
  glycan array binding signal (z-score): 6.02
[34]
  glycan array binding signal (z-score): 5.46
[35]
  glycan array binding signal (z-score): 4.89
[8]
  glycan array binding signal (z-score): 6.78
[36]
  glycan array binding signal (z-score): 5.33
[37]
  glycan array binding signal (z-score): 4.68
Neu5Ac(a2-3)Gal
  glycan array binding signal (z-score): -0.243
[38]
  glycan array binding signal (z-score): 0.1
[12]
  glycan array binding signal (z-score): -0.277
[39]
  glycan array binding signal (z-score): -0.296
[14]
  glycan array binding signal (z-score): -0.238
[40]
  glycan array binding signal (z-score): -0.288
